Our source for the outcome and AC50 values is PubChem BioAssay (EPA / NIEHS).

Active and inactive are the calls of the source. How the source made its calls: active means hit-call score of the fitted dose curve at least 0.9, where 1 is the maximum; inactive means score below 0.9.

A word on the AC50: it is the concentration at which the activity in the assay is half-maximal.

Assay [1] is described as follows: ATG_CRE_CIS: Attagene CIS-FACTORIAL HepG2 Assay for human cAMP Responsive Element (CRE) binding protein 3 (AID 2282926). The conditions noted are these: HepG2 CRE cis-reporter, Attagene multiplexed mRNA; actives raise or lower the signal. The method, boiled down:
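Transfected HepG2 were treated for 24 hours, then RNA was extracted and reporter cDNA amplified with sequence-specific primers. Labelled fragments were separated by capillary electrophoresis, and the CRE signal was fitted bidirectionally with DMSO as baseline.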

Assay [2] addresses CCAAT/enhancer-binding protein beta (Homo sapiens) (UniProt P17676). Briefly: ATG_C_EBP_CIS: Attagene CIS-FACTORIAL HepG2 Assay for human CCAAT/Enhancer Binding Protein (C/EBP) beta (AID 2282927). The conditions noted are these: HepG2 Attagene cis-factorial transcription factor reporter; actives raise or lower the signal. The method, boiled down: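 Following a 24 h incubation with test chemical, transfected HepG2 cells yielded RNA whose reporter transcripts were quantified by RT-PCR and fluorescent capillary electrophoresis, with DMSO serving as baseline for bidirectional fitting.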

Assay [3] can be described thus: ATG_CMV_CIS: Attagene CIS-FACTORIAL HepG2 Assay for human CMV (Internal Marker) (AID 2282928).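 Further: endpoint acts as a background internal control marker rather than a target.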 The following applies: HepG2 CMV promoter reporter, transcription factor profiling; actives raise or lower the signal. The method, boiled down:
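After transient transfection of HepG2 with reporter transcription units driven by cis-regulatory promoters, cells receive test chemical for 24 h. Labeled reporter amplicons, digested with HpaI, are sized and quantified by capillary electrophoresis against DMSO.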

A short description of assay [4]: ATG_DR4_LXR_CIS: Attagene CIS-FACTORIAL HepG2 Assay for human Liver X Receptor (LXR), DR4 submotif (AID 2282929). The conditions noted are these: HepG2 Attagene DR4 cis-reporter, mRNA transcription; actives raise or lower the signal. The method, boiled down: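 Measures endogenous transcription factor activity via a DR4-driven reporter transcript in human HepG2 cells. Compounds incubated 24 h; mRNA quantified by RT-PCR and capillary electrophoresis, analysed as gain or loss of signal versus DMSO.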

Assay [5] addresses Aryl hydrocarbon receptor (Homo sapiens) (UniProt P35869). Briefly: ATG_Ahr_CIS: Attagene CIS-FACTORIAL HepG2 Assay for human Aryl Hydrocarbon Receptor (Ahr) (AID 2282930). The following applies: HepG2 AhR cis-factorial reporter transcription; actives raise or lower the signal. In outline:
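Values derive from bidirectional fitting against DMSO negative control. Underlying signal: cis-element reporter mRNA in transiently transfected HepG2, harvested 24 h post-dose and measured by RT-PCR plus capillary electrophoresis.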

Assay [6] can be described thus: ATG_AP_1_CIS: Attagene CIS-FACTORIAL HepG2 Assay for human Activator Protein 1 (AP-1) (AID 2282931). The following applies: HepG2 Attagene cis-factorial AP-1 reporter mRNA; actives raise or lower the signal. The method, boiled down: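 Bidirectional concentration-response fitting against DMSO controls. Underlying signal: reporter mRNA from cis-promoter constructs in transiently transfected HepG2, measured after 24 h by RT-PCR and capillary electrophoresis.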

Assay [7] can be described thus: ATG_AP_2_CIS: Attagene CIS-FACTORIAL HepG2 Assay for human Activator Protein 2 (AP-2) (AID 2282932). The conditions noted are these: HepG2 AP-2 cis-reporter, Attagene transcription factor profiling; actives raise or lower the signal. The method, boiled down:
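HepG2 cells were transiently transfected with multiple cis-promoter reporter transcription units and dosed for 24 h. Reporter mRNA was measured by RT-PCR with capillary electrophoresis fluorescence; bidirectional fits relative to DMSO baseline.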

The nature of assay [8]: ATG_BRE_CIS: Attagene CIS-FACTORIAL HepG2 Assay for human Bone Morphogenetic Protein (BMP) Response Element (BRE) (AID 2282933). The conditions noted are these: HepG2 BMP response element reporter, Attagene transcription factor profiling; actives raise or lower the signal. The method, boiled down: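 After a 24 h chemical treatment, transiently transfected HepG2 cells were lysed for RNA; reporter transcripts were quantified by fluorescent RT-PCR and capillary electrophoresis, normalised to DMSO.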

Assay [9] has as its target Retinoic acid receptor alpha (Homo sapiens) (UniProt P10276). Briefly: ATG_DR5_RAR_CIS: Attagene CIS-FACTORIAL HepG2 Assay for human Retinoic Acid Receptor Alpha (RARE), DR5 submotif (AID 2282934). The following applies: HepG2 Attagene cis-factorial RARE DR5 reporter, mRNA; actives raise or lower the signal. In outline:
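Endpoint fitted in both directions relative to DMSO as negative control. It reflects DR5 cis-element reporter mRNA induction in transiently transfected HepG2 cells, measured 24 h after dosing through RT-PCR and fluorescent capillary electrophoresis.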

In assay [10] the target is Transcription factor E2F1 (Homo sapiens) (UniProt Q01094). Briefly: ATG_E2F_CIS: Attagene CIS-FACTORIAL HepG2 Assay for human E2F Transcription Factor 1 (AID 2282935). The conditions noted are these: HepG2 Attagene cis-reporter, E2F reporter RNA transcripts; actives raise or lower the signal. In outline: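 HepG2 cells transiently transfected with multiplexed cis-element reporter units, dosed for 24 h. Reporter mRNA measured by RT-PCR, 6-FAM primer-extension labeling, HpaI digestion and capillary electrophoresis; bidirectional fit versus DMSO baseline.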

A short description of assay [11]: ATG_E_Box_CIS: Attagene CIS-FACTORIAL HepG2 Assay for human Enhancer Box (E-box) (AID 2282936). The conditions noted are these: HepG2 E-box cis-reporter transcription, actives raise or lower the signal. In outline: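 HepG2 cells transiently transfected with multiplexed cis-element reporter units sensing endogenous transcription factor activity; 24 h compound exposure. Reporter mRNA measured by RT-PCR, 6-FAM primer extension, HpaI digestion and capillary electrophoresis; bidirectional fit versus DMSO.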

Assay [12] can be described thus: ATG_M_61_CIS: Attagene CIS-FACTORIAL HepG2 Assay for M61 Transcription Factor (Internal Marker) (AID 2282937). The following applies: HepG2 Attagene CIS-FACTORIAL M61 internal marker reporter; actives raise or lower the signal. The method, boiled down: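 Fluorescence from labelled cDNA fragments, separated by capillary electrophoresis, quantifies reporter induction. HepG2 cells bearing transiently transfected cis-promoter MRTUs were incubated with test chemical for 24 h; DMSO defined baseline for gain/loss fitting.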

Assay [13] can be described thus: ATG_EGR_CIS: Attagene CIS-FACTORIAL HepG2 Assay for human Early Growth Response 1 (EGR1) (AID 2282938). The following applies: HepG2 Attagene CIS-FACTORIAL EGR reporter mRNA; actives raise or lower the signal. In outline:
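Cell-based multiplex transcription assay: HepG2 carrying transfected cis-element reporter units, 24 h chemical treatment. Fluorescence from capillary electrophoresis of RT-PCR products gives mRNA levels; fitting is bidirectional relative to DMSO.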

The nature of assay [14]: ATG_M_19_CIS: Attagene CIS-FACTORIAL HepG2 Assay for M19 Transcription Factor (Internal Marker) (AID 2282939). The conditions noted are these: HepG2 Attagene CIS-FACTORIAL M19 internal marker reporter; actives raise or lower the signal. The method, boiled down:
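In this multiplexed cell assay, transiently transfected HepG2 reporter units report endogenous transcription-factor activity; after 24 hours of treatment, labelled reporter cDNA fragments are quantified by capillary electrophoresis and fitted bidirectionally against DMSO.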

Assay [15] in a line: ATG_Ets_CIS: Attagene CIS-FACTORIAL HepG2 Assay for human Erythroblast Transformation Specific (ETS) (AID 2282941). The following applies: HepG2 ETS cis-reporter transcription, actives raise or lower the signal. The method, boiled down:
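Human HepG2 hepatoma cells were transiently transfected with promoter-driven reporter constructs and treated for 24 hours. Reporter transcripts were quantified by RT-PCR with fluorescent primer extension; bidirectional curve fitting used DMSO as reference.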

Assay [16] has as its target Hepatocyte nuclear factor 3-beta (Homo sapiens) (UniProt Q9Y261). Briefly: ATG_FoxA2_CIS: Attagene CIS-FACTORIAL HepG2 Assay for human Forkhead box A2 (FOXA2) (AID 2282942). The following applies: HepG2 cis-reporter transcription factor activity, 24 h; actives raise or lower the signal. The method, boiled down:
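In transiently transfected human HepG2 cells, promoter-driven reporter mRNA levels after 24 h chemical exposure are determined via RT-PCR with capillary electrophoresis. DMSO serves as baseline for bidirectional fitting.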

The nature of assay [17]: ATG_FoxO_CIS: Attagene CIS-FACTORIAL HepG2 Assay for human Forkhead box O (FoxO) (AID 2282943). The following applies: HepG2 Attagene cis-reporter, FoxO element, mRNA; actives raise or lower the signal. The method, boiled down: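 Values reflect reporter mRNA induction or loss in HepG2 cells 24 h post-dosing, fitted bidirectionally with DMSO as negative control and baseline. Detection used RT-PCR and fluorescence capillary electrophoresis.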

Assay [18] is described as follows: ATG_GLI_CIS: Attagene CIS-FACTORIAL HepG2 Assay for human Zinc Finger Protein GLI1 (AID 2282945). The conditions noted are these: HepG2, Attagene cis-factorial reporter mRNA, GLI element; actives raise or lower the signal. The method, boiled down: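 HepG2 cells transiently transfected with cis-promoter multiplexed reporter units report endogenous transcription factor activity. After 24 h chemical exposure, reporter mRNA was quantified by RT-PCR, 6-FAM labelling, HpaI digestion and capillary electrophoresis, with bidirectional fitting against DMSO.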

In assay [19] the target is Bile acid receptor (Homo sapiens) (UniProt Q96RI1). Description: ATG_IR1_CIS: Attagene CIS-FACTORIAL HepG2 Assay for human Nuclear Receptor Subfamily 1 Group H Member 4 (NR1H4), IR1 submotif (AID 2282946). The conditions noted are these: IR1 reporter transcription, actives raise or lower the signal. The method, boiled down: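 Transient MRTU transfection, HepG2; 24 h dosing; RNA → RT-PCR → 6-FAM primer extension → HpaI digest → capillary electrophoresis fluorescence. Gain/loss of signal fitted relative to DMSO.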

Assay [20] in a line: ATG_GATA_CIS: Attagene CIS-FACTORIAL HepG2 Assay for human GATA Binding Protein (AID 2282944). The following applies: HepG2 GATA cis-element reporter, Attagene multiplex mRNA; actives raise or lower the signal. In outline: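 Measures endogenous transcription factor-driven reporter mRNA in HepG2 cells transiently carrying cis-regulated constructs. 24 h dosing; RNA via oligo(dT) reverse transcription, PCR, HpaI digestion, capillary electrophoresis; fitted relative to DMSO.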

CCAAT/enhancer-binding protein beta (Homo sapiens), sequence (P17676 whole entry, looked up): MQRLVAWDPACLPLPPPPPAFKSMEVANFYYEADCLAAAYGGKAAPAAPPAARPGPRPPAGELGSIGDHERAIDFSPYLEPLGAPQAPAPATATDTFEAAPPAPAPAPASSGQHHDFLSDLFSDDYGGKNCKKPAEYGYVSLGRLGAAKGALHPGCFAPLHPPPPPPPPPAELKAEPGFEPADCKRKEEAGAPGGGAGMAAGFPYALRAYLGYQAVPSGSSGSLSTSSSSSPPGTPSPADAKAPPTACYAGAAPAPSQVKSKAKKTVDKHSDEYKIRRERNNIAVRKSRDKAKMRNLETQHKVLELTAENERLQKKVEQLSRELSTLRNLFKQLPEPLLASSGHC
Transcription factor E2F1 (Homo sapiens), sequence (Q01094 whole entry, looked up): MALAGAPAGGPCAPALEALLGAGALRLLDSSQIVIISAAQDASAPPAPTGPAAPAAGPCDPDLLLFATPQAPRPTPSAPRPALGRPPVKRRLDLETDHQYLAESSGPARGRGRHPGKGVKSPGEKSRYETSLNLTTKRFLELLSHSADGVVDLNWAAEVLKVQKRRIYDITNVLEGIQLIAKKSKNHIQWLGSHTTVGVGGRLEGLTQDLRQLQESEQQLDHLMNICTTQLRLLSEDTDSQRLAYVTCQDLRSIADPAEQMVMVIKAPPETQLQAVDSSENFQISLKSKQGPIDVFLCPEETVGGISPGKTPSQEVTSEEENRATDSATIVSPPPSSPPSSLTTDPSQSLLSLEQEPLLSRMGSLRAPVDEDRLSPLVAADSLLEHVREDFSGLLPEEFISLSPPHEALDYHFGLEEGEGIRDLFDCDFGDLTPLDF
Aryl hydrocarbon receptor (Homo sapiens), sequence (P35869 whole entry, looked up): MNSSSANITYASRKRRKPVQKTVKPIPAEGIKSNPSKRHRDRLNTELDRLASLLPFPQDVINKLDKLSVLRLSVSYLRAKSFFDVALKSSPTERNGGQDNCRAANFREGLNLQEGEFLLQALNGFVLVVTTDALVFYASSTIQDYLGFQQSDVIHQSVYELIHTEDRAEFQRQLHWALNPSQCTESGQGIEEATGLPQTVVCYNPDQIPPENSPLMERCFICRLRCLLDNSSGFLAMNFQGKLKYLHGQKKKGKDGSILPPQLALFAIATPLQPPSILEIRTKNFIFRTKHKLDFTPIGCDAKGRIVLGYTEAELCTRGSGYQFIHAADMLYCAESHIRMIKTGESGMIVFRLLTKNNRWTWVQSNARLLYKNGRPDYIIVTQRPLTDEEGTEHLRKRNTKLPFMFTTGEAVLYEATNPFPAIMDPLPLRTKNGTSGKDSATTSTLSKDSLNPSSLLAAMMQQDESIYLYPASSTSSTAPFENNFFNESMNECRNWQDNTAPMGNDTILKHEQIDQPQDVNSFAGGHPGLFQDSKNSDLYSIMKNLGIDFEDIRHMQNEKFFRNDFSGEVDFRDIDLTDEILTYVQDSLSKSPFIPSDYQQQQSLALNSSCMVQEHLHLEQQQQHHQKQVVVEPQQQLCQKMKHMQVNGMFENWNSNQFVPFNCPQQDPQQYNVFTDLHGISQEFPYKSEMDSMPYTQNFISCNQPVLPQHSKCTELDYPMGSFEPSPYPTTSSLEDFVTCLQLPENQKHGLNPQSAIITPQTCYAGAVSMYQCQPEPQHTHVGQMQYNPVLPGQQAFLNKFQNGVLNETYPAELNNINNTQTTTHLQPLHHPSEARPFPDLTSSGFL
Hepatocyte nuclear factor 3-beta (Homo sapiens), sequence (Q9Y261 whole entry, looked up): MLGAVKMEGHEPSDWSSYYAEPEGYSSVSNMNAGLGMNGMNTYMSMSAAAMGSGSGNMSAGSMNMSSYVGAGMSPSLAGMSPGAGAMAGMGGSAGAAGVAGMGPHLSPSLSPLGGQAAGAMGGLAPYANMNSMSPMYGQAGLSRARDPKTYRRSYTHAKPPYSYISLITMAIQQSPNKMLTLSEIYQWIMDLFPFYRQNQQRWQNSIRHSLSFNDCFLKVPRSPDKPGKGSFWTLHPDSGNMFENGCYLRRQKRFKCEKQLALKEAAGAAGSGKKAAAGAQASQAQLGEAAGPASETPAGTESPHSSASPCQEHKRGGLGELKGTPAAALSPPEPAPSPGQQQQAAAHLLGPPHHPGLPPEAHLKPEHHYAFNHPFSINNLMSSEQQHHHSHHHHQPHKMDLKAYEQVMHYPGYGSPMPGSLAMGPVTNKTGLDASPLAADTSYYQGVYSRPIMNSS
Bile acid receptor (Homo sapiens), sequence (Q96RI1 whole entry, looked up): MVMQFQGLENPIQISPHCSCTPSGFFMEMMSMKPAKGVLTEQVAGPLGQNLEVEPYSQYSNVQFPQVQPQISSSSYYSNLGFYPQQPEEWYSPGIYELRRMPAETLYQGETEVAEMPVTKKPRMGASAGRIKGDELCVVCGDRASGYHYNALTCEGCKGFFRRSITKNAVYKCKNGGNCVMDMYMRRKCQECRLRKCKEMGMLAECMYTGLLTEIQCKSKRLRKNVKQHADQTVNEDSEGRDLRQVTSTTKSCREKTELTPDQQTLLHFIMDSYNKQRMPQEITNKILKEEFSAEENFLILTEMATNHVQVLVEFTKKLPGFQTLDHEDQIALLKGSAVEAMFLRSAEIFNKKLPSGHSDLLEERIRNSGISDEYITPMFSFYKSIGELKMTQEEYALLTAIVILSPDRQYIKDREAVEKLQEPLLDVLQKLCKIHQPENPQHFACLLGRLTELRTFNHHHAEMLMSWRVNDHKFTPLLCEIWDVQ
Retinoic acid receptor alpha (Homo sapiens), sequence (P10276 whole entry, looked up): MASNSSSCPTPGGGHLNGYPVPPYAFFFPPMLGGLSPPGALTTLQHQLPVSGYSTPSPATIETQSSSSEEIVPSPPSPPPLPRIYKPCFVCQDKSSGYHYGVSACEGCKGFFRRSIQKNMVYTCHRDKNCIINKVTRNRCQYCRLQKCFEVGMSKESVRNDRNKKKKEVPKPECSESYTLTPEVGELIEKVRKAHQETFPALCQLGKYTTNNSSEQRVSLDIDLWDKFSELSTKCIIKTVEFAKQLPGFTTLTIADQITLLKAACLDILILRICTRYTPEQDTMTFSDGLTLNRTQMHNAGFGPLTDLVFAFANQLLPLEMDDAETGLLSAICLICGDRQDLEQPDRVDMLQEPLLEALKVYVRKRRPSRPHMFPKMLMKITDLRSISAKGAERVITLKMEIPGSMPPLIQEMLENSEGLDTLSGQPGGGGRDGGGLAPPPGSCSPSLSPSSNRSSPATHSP

With `CCCSP(=O)(OCC)SCCC`, the compound was called inactive in assay [1], in [2], in [3], in assay [4], in assay [5] and in assay [6]. Besides, the outcome in [7], in assay [8], in assay [9], in assay [10], in [11] and in assay [12] was inactive. In addition, the result in assay [13], in assay [14], in assay [15], in assay [16], in [17] and in assay [18] was inactive. In assay [19], the compound was called inactive.

For `CSC1=N[C@@](C)(c2ccccc2)C(=O)N1Nc1ccccc1`, the AC50 in assay [1] was 4.24 µM (active); in assay [2] it was 6.21 µM (active); in [5], 50 µM (active); in assay [6], 3.2 µM (active); in assay [8], 5.2 µM (active); in assay [13], 19.9 µM (active). In addition, the compound was called inactive in [3], in assay [4], in assay [7], in assay [10], in [11] and in [12]. Moreover, the call in assay [14], in assay [15], in assay [16], in assay [17], in assay [20] and in assay [18] was inactive. The compound was classed as inactive in assay [19].

As to `CC(C)=CC1C(C(=O)OCN2C(=O)C3=C(CCCC3)C2=O)C1(C)C` (stereo unspecified), the AC50 is 38.4 µM (active) in assay [1]; 10.9 µM (active) in [2]; 73.6 µM (active) in assay [4]; 71.2 µM (active) in assay [6]; 50 µM (active) in assay [8]; 62.1 µM (active) in assay [13]. Moreover, the compound was classed as inactive in assay [3], in assay [5], in [7], in [10], in assay [11] and in assay [12]. In addition, the call in [14], in assay [15], in assay [16], in [17], in assay [20] and in [18] was inactive.
